Bioassay records from PubChem BioAssay.
The full list was thinned out, with hits kept by preference.
TDP1 block – qHTS Assay for Inhibitors of Tyrosyl-DNA Phosphodiesterase (TDP1). recombinant TDP1, AlphaScreen DNA substrate cleavage. Tyrosyl-DNA phosphodiesterase 1 (Homo sapiens), Q9NUW8. Potency, µM (highest dose often 130 µM), most hits filed as inhibitors. hit rate 0.28% among 350,000. AID 485290, 2010; also: nearly all actives have a fitted effect of over 40% in size
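Enzyme-compound mixtures sat 15 min at room temperature, followed by a 5 min reaction with 15 nM final substrate and 10 min with AlphaScreen beads. Recombinant human Tdp1 was used at 1 nM final.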
RECQ1 helicase – qHTS Assay for Inhibitors of RecQ-Like Dna Helicase 1 (RECQ1) | ATP-dependent DNA helicase Q1 (Homo sapiens), P46063 | hit rate 0.54% among 240,000 | AID 2549, 2010 | RECQ1 DNA unwinding, red fluorescence kinetic read | Potency, µM (doses to about 57.3 µM), hits mostly inhibitors; also: nearly all actives have a fitted effect of over 30% in size
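50 nM RECQ1T1 preincubated 15 min with compound in Tris pH 8.0 buffer with MgCl2, DTT, Tween-20 and 2.5 ug/ml poly(dI-dC); started with 200 nM TAMRA/BHQ-2 forked duplex and 2 mM ATP. Unwinding read as fluorescence (525/598 nm), two reads 2 h apart.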
KAT2A inh – qHTS Assay for Inhibitors of GCN5L2. Histone acetyltransferase KAT2A (Homo sapiens), Q92830. GCN5L2 HAT assay, ThioGlo1 CoA-SH fluorescence. Potency, µM (titrated, usually from 58.9 µM), hits mostly inhibitors. hit rate 0.21% among 390,000. AID 504327, 2011
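Free CoA generated was detected with ThioGlo1 (50uM) fluorescence at Ex340nm/Em540nm, read immediately and after 20 min at room temperature. Enzyme, 20 nM in HEPES pH 7.5 buffer, saw compounds 15 min before adding 75uM H3(1-25) peptide and 70uM acetyl-CoA.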
JMJD2E inh – qHTS Assay for Inhibitors of Human Jumonji Domain Containing 2E (JMJD2E); Potency, µM (doses to about 57.1 µM), hits mostly inhibitors; Lysine-specific demethylase 4E (Homo sapiens), B2RXH2; hit rate 1.6% among 230,000; JMJD2E catalytic domain, FDH-coupled NADH fluorescence (FDH is formaldehyde dehydrogenase); also: nearly all actives have a fitted effect of over 50% in size
Target sequence (B2RXH2 1-337 limits assumed): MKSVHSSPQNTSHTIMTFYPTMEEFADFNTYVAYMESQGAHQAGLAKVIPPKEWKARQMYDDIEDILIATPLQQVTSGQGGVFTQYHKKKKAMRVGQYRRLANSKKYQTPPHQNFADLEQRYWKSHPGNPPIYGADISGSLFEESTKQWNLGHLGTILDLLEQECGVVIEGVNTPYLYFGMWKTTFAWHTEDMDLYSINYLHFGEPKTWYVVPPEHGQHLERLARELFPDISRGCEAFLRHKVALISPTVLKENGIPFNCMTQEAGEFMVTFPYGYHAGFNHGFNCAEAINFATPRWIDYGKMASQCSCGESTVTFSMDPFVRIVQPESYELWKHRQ
BLM inh-1 – qHTS Assay for Inhibitors of Bloom's syndrome helicase (BLM); RecQ-like DNA helicase BLM (Homo sapiens), P54132; recombinant BLM DNA unwinding, fluorescence dequenching; Potency, µM (titrated, usually from 56.1 µM), actives largely listed as inhibitors; hit rate 0.2% among 350,000; also: nearly all actives have a fitted effect of over 35% in size
APEX1 inh – qHTS Assay for Inhibitors of the Human Apurinic/apyrimidinic Endonuclease 1 (APE1); DNA repair nuclease/redox regulator APEX1 (Homo sapiens), P27695; recombinant APE1, TAMRA/BHQ-2 abasic DNA cleavage fluorescence; Potency, µM (titrated, usually from 65.8 µM), usual class: inhibitors; hit rate 0.35% among 350,000; also: nearly all actives have a fitted effect of over 55% in size
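Endonuclease cleavage of a quenched abasic-site DNA duplex (50 nM) by APE1 (0.75 nM) was tracked by TAMRA dequenching. Compounds were preincubated with enzyme 15 min at room temperature; data normalized to buffer-only and DMSO wells plus NSC13755 control.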
BLM inh-2 – qHTS Confirmation Assay for Inhibitors of Bloom's syndrome helicase (BLM). shares compounds with BLM inh-1. BLM DNA unwinding, fluorescence quenching, biochemical. Potency, µM, most hits filed as inhibitors. hit rate 40% among 220. AID 2585, 2010;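 also: strand separation dequenches TAMRA so unwinding raises red fluorescence; series mostly up to about 69 µM; nearly all actives have a fitted effect of over 45% in size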
Large screens that a line does not name were inactive (follow-up assays come after a bar, where shown). Unless noted, calls follow the shape of the dose curve; as a rule, active = well fitted curve in the direction sought with a large enough effect; inconclusive = small, poorly fitted or top-dose-only effect, or another doubt; inactive = no such curve, though single readings can be large; an effect the other way counts as inactive or inconclusive.

c1cc(-c2cnn3cc(-c4ccc(OCCN5CCCCC5)cc4)cnc23)ccn1	none (no result: JMJD2E inh)
C#CCn1c(=O)c2c(nc(/C=C/c3cccc(OC)c3)n2C)n(CCCOP(=O)(O)O)c1=O	none (no result: JMJD2E inh)
S=C(Nc1cccc(Cl)c1)Nc1cccc2cnccc12	BLM inh-1 3.98µM | BLM inh-2 inconclusive
CCCc1nc2ccccc2c(=O)n1-c1ccc(C(=O)OCC)cc1	BLM inh-1 7.94µM | BLM inh-2 inactive
O=C1C(N2CCOCC2)=C(n2nnc3ccccc32)C(=O)c2ccccc21	JMJD2E inh inconclusive, BLM inh-1 35.5µM | BLM inh-2 inconclusive
c1nc(NCC2CCCO2)c2ccc(-c3ccc4c(c3)OCO4)cc2n1 (stereo unspecified)	none (no result: RECQ1 helicase, KAT2A inh, JMJD2E inh, BLM inh-1, APEX1 inh)
O=C(Cc1cccs1)Nc1ccc(S(=O)(=O)N2CCCC2)cc1	BLM inh-1 17.8µM | BLM inh-2 inconclusive
Nc1c(C(=O)NCC2CCCO2)sc2nc3c(c(-c4ccco4)c12)CC/C3=C\c1ccco1 (stereo unspecified)	TDP1 block inconclusive, RECQ1 helicase 2.51µM, KAT2A inh inconclusive, JMJD2E inh 7.08µM, BLM inh-1 5.01µM, APEX1 inh 2µM | BLM inh-2 inconclusive
CC(=O)N[C@@H]1C(O[C@H]2O[C@H](C(=O)O)C(O)[C@H](O)[C@H]2O)[C@H](O)[C@@H](CO)O[C@H]1O[C@@H]1C(C(=O)O)O[C@@H](O[C@H]2[C@H](O)[C@@H](CO)OC(O)[C@@H]2NC(C)=O)[C@H](O)[C@H]1O (stereo partly specified)	none (no result: TDP1 block, RECQ1 helicase, JMJD2E inh, APEX1 inh)
CN(C)c1cc(Cl)c2nonc2c1N	RECQ1 helicase 28.2µM, BLM inh-1 35.5µM, APEX1 inh inconclusive | BLM inh-2 inconclusive
CCCCCCOC(=O)C1(O)CC2OC1(C)n1c3ccccc3c3c4c(c5c6ccccc6n2c5c31)C(=O)NC4 (stereo unspecified)	none (no result: JMJD2E inh)
C[N+](C)(C)CC(O)CC(=O)[O-] (stereo unspecified)	none (no result: TDP1 block, RECQ1 helicase, KAT2A inh, JMJD2E inh, BLM inh-1)
CC(=O)Nc1ccc(S(=O)(=O)Nc2ccc(C)c(C)c2)cc1	none (no result: RECQ1 helicase, KAT2A inh, JMJD2E inh, BLM inh-1, APEX1 inh)
O=C(COC(=O)C1(c2ccc(F)cc2)CCCC1)NCc1ccco1	RECQ1 helicase inconclusive, KAT2A inh inconclusive, BLM inh-1 22.4µM | BLM inh-2 inactive
O=C(OCC(=O)N1CCN(C(=O)c2ccco2)CC1)c1cc(-c2ccco2)nc2ccccc12	RECQ1 helicase 12.6µM, KAT2A inh inconclusive, JMJD2E inh inconclusive, BLM inh-1 8.91µM, APEX1 inh 15.8µM (no result: TDP1 block) | BLM inh-2 inconclusive
N#C/C(=C\c1cc(Cl)c(OCc2ccc(Cl)cc2)c(Cl)c1)C(N)=O	none (no result: TDP1 block)
CCc1cc(=O)oc2c3c(cc(OCC(=O)NCCC(=O)O)c12)OC(C)(C)CC3	KAT2A inh inconclusive (no result: TDP1 block, RECQ1 helicase, JMJD2E inh)
COc1ccc2nc3cccc(OC)c3nc2c1	BLM inh-1 3.55µM, APEX1 inh inconclusive | BLM inh-2 inactive
O=C(O)CSc1cc(C(=O)c2cc(F)ccc2O)cn2c(=O)c3c(-c4ccccc4)csc3nc12	KAT2A inh inconclusive, BLM inh-1 25.1µM | BLM inh-2 inconclusive
O=c1[nH][nH]c2c(N=Cc3ccccc3O)ccc(F)c12	RECQ1 helicase inconclusive, KAT2A inh inconclusive, BLM inh-1 28.2µM, APEX1 inh 8.91µM | BLM inh-2 inconclusive
Cc1cc(OCC(=O)Nc2cc(-c3nc4ncccc4o3)ccc2C)ccc1Cl	BLM inh-1 28.2µM (no result: TDP1 block, RECQ1 helicase, JMJD2E inh, APEX1 inh) | BLM inh-2 inconclusive
C=C1CC[C@@H]2[C@](C)(CC[C@@H](O)[C@]2(C)CO)[C@@H]1C/C=C1/C(=O)OC[C@H]1O	none (no result: TDP1 block, RECQ1 helicase, KAT2A inh, JMJD2E inh, BLM inh-1, APEX1 inh) | BLM inh-2 inactive
COc1ccc(C(OCCN2CCC[C@H](C(=O)O)C2)(c2ccc(OC)cc2)c2ccc(OC)cc2)cc1	none (no result: JMJD2E inh)
